EP2 antag – EP2 receptor (human) inhibition | P43116 | C6 glioma cells expressing human EP2, cAMP TR-FRET; cells stimulated with saturating PGE2 | inhibition, % at 25 µM | 0.52% of 260,000 active | AID 1422;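 active = percent inhibition above 40 after rounding to a whole number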;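 also: rat C6 glioma host cells with rolipram phosphodiesterase inhibitor present; the protocol text gives 20 µM as final concentration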
EP2 modulator – EP2 receptor (human) modulation. AID 940. induction, % at 25 µM. EP2-expressing cells, cAMP HTRF FRET, PGE2 co-stimulation. 0.83% of 260,000 active. P43116;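 active = compounds whose cAMP rise, as percent of the full-agonist control response, exceeds 60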;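 also: rat C6 glioma line stably carrying human EP2 under a CMV promoter; the protocol text gives 20 µM as final concentration; 100% = response of wells given 1 µM PGE2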
Arbovirus inh – arbovirus infection inhibition | inhibition, % at 10 µM | 0.37% of 200,000 active | AID 1251 | arbovirus infection cell-based antiviral screen; in the data active = inhibition above about 30%
p97 ATPase inh – blocks human p97 ATPase activity. P55072. recombinant p97 ATPase, Kinase-Glo ATP luminescence, 3 h. inhibition, % at 8 µM. 0.42% of 220,000 active. AID 1481; in the data active = inhibition above about 15%;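 also: 0% = DMSO vehicle and 100% = wells lacking enzyme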
Hck-Nef inh – human Hck-Nef kinase inhibition. P08631. Recombinant Hck-YEEI plus Nef, Z-Lyte FRET kinase assay. inhibition, % at 20 µM. 0.68% of 220,000 active. AID 463187;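 active = Hck-Nef kinase inhibition above about 50%, limit read from the data; inactive = inhibition below that limit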;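 also: 0% = DMSO with Hck plus Nef and 100% = Hck alone without Nef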
Hck Nef conf – Hck-Nef kinase inhibition, confirmation. 28% of 1,300 active. Recombinant Hck-YEEI:Nef, Z-Lyte FRET kinase assay. calls only at 10 µM. AID 463188. shares compounds with Hck-Nef inh;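 active = average inhibition of at least 50%, with Z-scores no higher than 3 in both the phospho-tyrosine peptide and fluorescence counterscreens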
Active calls of the source: *. The list is not random: actives were taken first. Their share in the collection is about 2.4%.

`NC(=S)/N=C/c1c(O)[nH]c(=O)[nH]c1=O` gave EP2 antag 11, EP2 modulator 10, Arbovirus inh 3, p97 ATPase inh 5, Hck-Nef inh 63* and Hck Nef conf inactive.
CC(=O)Nc1ccc(C=C2C(=O)NC(=S)NC2=O)cc1 was read as EP2 antag 12 and EP2 modulator 10.
`CN1CCC23CCCC[C@H]2C1Cc1ccc(O)cc13` (some centres undefined) gave EP2 antag 12 and EP2 modulator 19.
`CCN(CC)C(=O)c1ccc2c(c1)C1C(Cl)C(Sc3ccccc3[N+](=O)[O-])CC1C(C(=O)O)N2` (centres undefined) gave EP2 antag 3, EP2 modulator -12, p97 ATPase inh -3, Hck-Nef inh 63* and Hck Nef conf inactive.
Screening O=[N+]([O-])c1cc([As](=O)(O)c2ccc(O)c([N+](=O)[O-])c2)ccc1O returned EP2 antag 12, EP2 modulator -19, p97 ATPase inh 10 and Hck-Nef inh 4.
Screening CCC(C)N1CCN(Cc2ccc(C)cc2)CC1 (centres undefined) returned EP2 antag 14 and EP2 modulator 0.
For O=C(O)Cn1cc(/C=C2\C(=O)NC(=O)N(Cc3ccco3)C2=O)c2ccccc21 the results were EP2 antag 4, EP2 modulator 17, Arbovirus inh 5, p97 ATPase inh 5, Hck-Nef inh 74* and Hck Nef conf inactive.
Screening COc1cc2c3cc1Oc1cc(ccc1O)C[C@@H]1c4c(cc(OC)c(O)c4Oc4ccc(cc4)C[C@H]3N(C)CC2)CCN1C returned EP2 antag 18, EP2 modulator -18, Arbovirus inh -42, p97 ATPase inh 7 and Hck-Nef inh -3.
`Cn1ccnc1C1(O)CC2CCC(C1)N2CC(C)(C)CN1CCOCC1` (centres undefined) gave EP2 antag 2 and EP2 modulator -9.
Screening C=CCNC(=S)/N=C/c1c(O)[nH]c(=O)[nH]c1=O returned EP2 antag 2, EP2 modulator 7, Arbovirus inh 5, p97 ATPase inh 2, Hck-Nef inh 83* and Hck Nef conf inactive.

Bioassay records from PubChem.
